Source: PubChem BioAssay (National Center for Advancing Translational Sciences (NCATS))
ClpP mod: qHTS Assay for Activators of ClpP; purified B. subtilis ClpP, FRET peptide cleavage, 20 min; AID 651965, 2013; Potency, µM (doses to about 57.5 µM), for the others: at the top dose activity change, negative = active; hit rate 1.9% among 340,000; active = well fitted falling curve with a large enough effect; inconclusive = small, poorly fitted or top-dose-only effect; inactive = no such curve, though single readings can be large or run the other way; note: the source files actives as falling curves though it sought activators and does not explain the sign; nearly all actives have a fitted effect of over 65% in size
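Purified B. subtilis ClpP, 10 microg/mL final in Tris/HCl pH8 with KCl, BSA, glycerol and Tween-20, cleaved an Abz/nitrotyrosine-quenched decapeptide. Fluorescence (ex 320, em 430) was read at 0 and 20 min at room temperature. Delta was normalized to 5.8 microM ADEP and DMSO/no-enzyme controls.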
TDP1 cell noCPT: qHTS for Inhibitors of human tyrosyl-DNA phosphodiesterase 1 (TDP1): qHTS in cells in absence of CPT; Potency, µM (series often up to 46.2 µM), for the others: at the top dose activity change, negative = growth inhibition, usual class: inhibitors; DT40 Tdp1-/- hTDP1 cells, no CPT, ATP luminescence, 48 h; hit rate 15% among 420,000; AID 686978, 2013; note: % is set by controls: 0 for no effect and ±100 for the full control effect; nearly all actives have a fitted effect of over 55% in size
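Camptothecin absent (DMSO only). Human TDP1-complemented DT40 knockout cells, 400 cells/well, 37 °C for minimum 48 hr; ATP measured via CellTiter-Glo, 30 min dark incubation, luminescence.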
TDP1 inh: blocks human tyrosyl-DNA phosphodiesterase 1. Q9NUW8. recombinant TDP1, AlphaScreen DNA substrate cleavage. Potency, µM (series often up to 130 µM), for the others: at the top dose activity change, negative = inhibition, hits mostly inhibitors. hit rate 0.28% among 350,000; note: % is set by controls: 0 for no effect and ±100 for the full control effect; nearly all actives have a fitted effect of over 40% in size
Target sequence (Q9NUW8 whole entry, looked up): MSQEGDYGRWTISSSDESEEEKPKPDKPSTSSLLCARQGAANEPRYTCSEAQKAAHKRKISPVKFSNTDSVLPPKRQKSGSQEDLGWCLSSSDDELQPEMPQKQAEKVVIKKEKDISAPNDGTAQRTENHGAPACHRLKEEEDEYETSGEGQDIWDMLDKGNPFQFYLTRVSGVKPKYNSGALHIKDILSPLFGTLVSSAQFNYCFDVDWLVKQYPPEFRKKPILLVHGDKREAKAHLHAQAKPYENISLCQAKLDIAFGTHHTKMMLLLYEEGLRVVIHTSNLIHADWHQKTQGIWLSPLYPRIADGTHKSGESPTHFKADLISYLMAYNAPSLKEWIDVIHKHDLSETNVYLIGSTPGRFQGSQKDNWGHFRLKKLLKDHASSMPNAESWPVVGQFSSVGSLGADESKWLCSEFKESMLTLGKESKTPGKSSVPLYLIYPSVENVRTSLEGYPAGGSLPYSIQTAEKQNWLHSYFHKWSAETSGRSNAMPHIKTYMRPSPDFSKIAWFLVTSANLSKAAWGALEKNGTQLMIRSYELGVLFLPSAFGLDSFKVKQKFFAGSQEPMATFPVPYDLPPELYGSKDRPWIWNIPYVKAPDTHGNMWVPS
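Enzyme-compound mixtures sat 15 min at room temperature, followed by a 5 min reaction with 15 nM final substrate and 10 min with AlphaScreen beads. Recombinant human Tdp1 was used at 1 nM final.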
TDP1 cell CPT: DT40-hTDP1 cell growth loss with CPT; Potency, µM (highest dose often 46.2 µM), without a hit: top-dose activity change, negative = growth inhibition, most hits filed as inhibitors; chicken DT40 Tdp1-/-;hTDP1 cells + 20 nM CPT, ATP luminescence, 48 h; hit rate 12% among 420,000; AID 686979; note: % is set by controls: 0 for no effect and ±100 for the full control effect; nearly all actives have a fitted effect of over 55% in size
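Chicken DT40 Tdp1-/- cells stably complemented with human TDP1 were seeded at 400 cells/well in medium containing 20 nM camptothecin, exposed to pin-transferred compounds, and grown at 37 °C for at least 48 hr. Viability was read as ATP luminescence.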
Numbers without * were called inactive; [ ] = another dose, or the depositor's remark. Hits are enriched below; roughly 17% of the tested compounds scored in any of these assays. Unless noted, calls come from the whole dose curve; as a rule, active = well fitted curve in the direction sought with a large enough effect; inconclusive = small, poorly fitted or top-dose-only effect, or another doubt; inactive = no such curve, though single readings can be large; an effect the other way counts as inactive or inconclusive. Potency is the fitted concentration of half-maximal effect.

`Cc1cc(F)ccc1-c1cc(C(=O)NCc2cccc(C(F)(F)F)c2)[nH]n1` gave ClpP mod -0.2%, TDP1 cell noCPT inconclusive and TDP1 cell CPT inconclusive.
For CCN(CC)c1ncnc2scc(C3COc4ccccc4O3)c12 (stereo not given) the results were ClpP mod -1.1%, TDP1 cell noCPT inconclusive, TDP1 inh -2.4% and TDP1 cell CPT 16.4µM*.
`Cc1ccccc1NC(=O)N(O)C1(C#N)CCCCC1` gave ClpP mod 31.6µM*, TDP1 cell noCPT 4.9% and TDP1 cell CPT 0.3%.
For CCOC(=O)C1CCC(CN(Cc2ccc(Cl)cc2)S(=O)(=O)c2cc(Cl)cc(Cl)c2)CC1 (stereo not given) the results were ClpP mod -0.3%, TDP1 cell noCPT 10.3µM*, TDP1 inh -5.2% and TDP1 cell CPT 20.6µM*.
Screening Cc1ccc(C(=O)Nc2ccc(Nc3ccccc3)cc2)c(Cl)c1 returned ClpP mod -0.9%, TDP1 cell noCPT inconclusive and TDP1 cell CPT inconclusive.
`Cc1cnc2ccccc2c1/C=C/c1ccc(N(C)C)cc1` gave ClpP mod -0.3%, TDP1 cell noCPT inconclusive and TDP1 cell CPT inconclusive.
For O=C(COC(=O)c1ccc(CSc2ccc(Cl)cc2)cc1)Nc1ccccc1 the results were ClpP mod -2.6%, TDP1 cell noCPT -15.1%, TDP1 inh -5.4% and TDP1 cell CPT -8.1%.
Cc1cccc(N2CC(C(=O)Nc3ccc(S(=O)(=O)N4CCCCC4)cc3)CC2=O)c1C (stereo not given) was read as TDP1 cell noCPT inconclusive, TDP1 inh 8.7% and TDP1 cell CPT inconclusive.
For CNC(=S)N/N=C/c1cccc(OCc2ccccc2F)c1 the results were ClpP mod 0.3%, TDP1 cell noCPT 23.1µM*, TDP1 inh 7.1% and TDP1 cell CPT inconclusive.
CCN(CC(=O)Nc1c(F)cccc1F)C(=O)Cc1sc(C)nc1-c1ccc(F)cc1 was read as ClpP mod -3.1%, TDP1 cell noCPT -8.6%, TDP1 inh 0.6% and TDP1 cell CPT -2.5%.
Screening COc1ccc(Cl)cc1NC(=O)CN(C)C(=O)c1n[nH]c2ccccc12 returned TDP1 cell noCPT inconclusive and TDP1 cell CPT 2.4%.
For COc1ccccc1[C@H]1C(c2ccc(F)cc2)=NN(c2ccccc2)[C@@H]1CO the results were ClpP mod 4.7%, TDP1 cell noCPT inconclusive, TDP1 inh -11.9%[56.1 µM] and TDP1 cell CPT 18.4µM*.
`Cc1cccc(CS(=O)(=O)CC2Nc3ccc(C(=O)NCc4ccccc4Cl)cc3NC2=O)c1` (stereo not given) gave ClpP mod 4.8%, TDP1 cell noCPT inconclusive, TDP1 inh 2.6% and TDP1 cell CPT 8.2µM*.
`COC(=O)Cc1ccc(OC2(C)CCN(Cc3ccc(-c4ccccn4)cc3)C2)cc1` (stereo not given) gave ClpP mod -1.5%, TDP1 cell noCPT inconclusive and TDP1 cell CPT inconclusive.
Screening CC(=O)Nc1ccc(S(=O)(=O)N2CCCN(c3nc(C)cc(C)c3C#N)CC2)cc1 returned ClpP mod 3.4%, TDP1 cell noCPT -14.0%, TDP1 inh 4.0% and TDP1 cell CPT -29.3%.
`CC(=O)c1ccc(C(=O)Nc2nnc(-c3ccc(Cl)cc3)o2)cc1` gave ClpP mod -1.1%, TDP1 cell noCPT 9.2µM* and TDP1 cell CPT 9.2µM*.
`O=C(Nc1ccc(CN2CCCCC2)cc1)Nc1ccc(Br)cc1Cl` gave TDP1 cell noCPT 16.4µM*, TDP1 inh 5.5% and TDP1 cell CPT 18.4µM*.
Screening COc1cccc(NC(=S)N(CCCN2CCCC2)Cc2cccn2Cc2ccc(Cl)cc2)c1 returned TDP1 cell noCPT 18.4µM*, TDP1 inh 6.9% and TDP1 cell CPT inconclusive.
Screening Cc1cc(N2CCCCC2)nc2ccc(NC(=O)c3ccc(Br)o3)cc12 returned ClpP mod -7.1%, TDP1 cell noCPT inconclusive, TDP1 inh 3.5% and TDP1 cell CPT inconclusive.
Screening O=C(NCc1cccc(Cl)c1)C1Cc2c(-c3ccccc3)ccnc2O1 (stereo not given) returned ClpP mod -2.5%, TDP1 cell noCPT 16.4µM* and TDP1 cell CPT 29.1µM*.
`CCc1ccc(S(=O)(=O)NCc2nc3cccnc3n2Cc2ccccc2Cl)cc1` gave ClpP mod 0.6%, TDP1 cell noCPT 14.6µM*, TDP1 inh 6.6% and TDP1 cell CPT inconclusive.
O=C(N/N=C/c1ccc(O)cc1)/C(=C/c1ccccc1)CCO was read as ClpP mod -7.2%, TDP1 cell noCPT -2.2%, TDP1 inh -0.6% and TDP1 cell CPT 4.7%.
Screening O=Cc1cccn1-c1ncc(Br)cn1 returned ClpP mod -1.8%, TDP1 cell noCPT 0.1%, TDP1 inh -2.9% and TDP1 cell CPT 13.4%.
O=C(Nc1ccc(SC(F)F)cc1)c1ccc2c(=O)n3c(nc2c1)CCC3 was read as ClpP mod 2.6%, TDP1 cell noCPT inconclusive, TDP1 inh 0.2% and TDP1 cell CPT inconclusive.
For O=C(NCC(c1cccs1)S(=O)(=O)c1cccs1)c1c(F)cccc1F (stereo not given) the results were ClpP mod -0.7%, TDP1 cell noCPT inconclusive, TDP1 inh 2.7% and TDP1 cell CPT inconclusive.
`COc1ccc(OCC(=O)OCc2cc(=O)n3nc(C4CC4)sc3n2)cc1` gave ClpP mod -6.3%, TDP1 cell noCPT -20.6%, TDP1 inh 1.9% and TDP1 cell CPT 1.0%.
Screening Cc1ccc(S(=O)(=O)NCc2cn3c(C)csc3n2)cc1 returned ClpP mod -10.0%, TDP1 cell noCPT -22.0%, TDP1 inh -1.8% and TDP1 cell CPT -5.4%.
Screening COc1ccc2c(c1)sc(=N)n2C returned ClpP mod inconclusive, TDP1 cell noCPT 18.4µM*, TDP1 inh 4.6% and TDP1 cell CPT 18.4µM*.
`O=[N+]([O-])c1cc(-c2nc(-c3ccccc3)no2)ccc1N1CCN(c2ccccc2)CC1` gave ClpP mod 0.8%, TDP1 cell noCPT inconclusive, TDP1 inh 0.0% and TDP1 cell CPT -17.6%.
`Cc1ccc2nc(NC(=O)CSc3nc4c(c(=O)n3C)SC(C)C4)sc2c1` (stereo not given) gave ClpP mod 1.8%, TDP1 cell noCPT 20.6µM*, TDP1 inh -2.0% and TDP1 cell CPT 20.6µM*.
`Cn1nc(OCC(=O)O)cc1C(F)(F)F` gave ClpP mod -3.0%, TDP1 cell noCPT 8.2%, TDP1 inh 0.0% and TDP1 cell CPT 4.5%.
Cc1ccc2nc(-c3ccc(C#N)cc3)c(Cc3ccccn3)n2c1 was read as ClpP mod 4.5%, TDP1 cell noCPT inconclusive and TDP1 cell CPT inconclusive.
`Oc1ccc(/C=N/Nc2ccc(Cl)nn2)c(O)c1O` gave ClpP mod 0.7%, TDP1 cell noCPT 20.6µM* and TDP1 cell CPT inconclusive.
`CCc1ccc(S(=O)(=O)c2nnn3c2nc(N2CCCC(C)C2)c2cc(Cl)ccc23)cc1` (stereo not given) gave ClpP mod inconclusive, TDP1 cell noCPT 7.31µM*, TDP1 inh -2.9% and TDP1 cell CPT inconclusive.
